According to ChEMBL document CHEMBL1201862, “PubChem BioAssay data set” (2004):
The campaign covered roughly 54,000 sequences. About 2,800 (5.2%) were called active. No stated cut-off is given here; in the data, active = GI50 up to about 1.1 µM and inactive = higher. The list is a sample of the results. Potency and affinity values are given separately.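 Where inhibition never reached the appropriate level, the endpoint shown equals the highest concentration tested. Otherwise, values were interpolated linearly from a five-concentration, 48-hour dose response in 96-well plates. GI50 marks 50% less growth.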

Each substance was assayed on NCI-H226 (assay: NCI tumour cell line growth inhibition, 48 h).

Substance	GI50 [µM]
cis-Bis[[(trimethylsilyl)methyl]amino]tetrachloroplatinum(IV), CHEMBL2146191	13.6
CISPLATIN, CHEMBL11359	5.05
[Bis(aminomethyl)dimethylsilane]tetrachloroplatinum(IV), CHEMBL2146190	4.49
[Bis(aminomethyl)tetramethylenesilane]tetrachloropaltinum(IV), CHEMBL2146189	8.18
[Bis(aminomethyl)tetramethylenesilane]dichloropaltinum(II), CHEMBL2146205	32.9
mu-(1,7-nanodiamine-N,N')bis-(cis-aminedichloroplatimum (II)), CHEMBL2146215	1.07
[Bis(aminomethyl)pentamethylenesilane]dichloropaltinum(II), CHEMBL2146202	1.43
[Bis(aminomethyl)ethylmethylsilane]tetrachloroplatinum(IV), CHEMBL2146192	5.75
[Bis(aminomethyl)diethylsilane]tetrachloroplatinum(IV), CHEMBL2146203	1.5
[Bis(aminomethyl)pentamethylenesilane]tetrachloropaltinum(IV), CHEMBL2146204	3.88
[Bis(aminomethyl)dimethylsilane]dichloroplatinum (II), CHEMBL2146201	35.8
